# Laboratory results as given in PubChem BioAssay.
# Records with an inconclusive call do not appear. The source made the active and inactive calls.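 The calls were made as follows, unless noted: active = normalized viability below 100% at a tested concentration; inactive = the rest.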
# What was measured:
# [1] = viability loss in pontine glioma line – cell-based, SU-DIPG-XVII, MIPE5.0, CellTiter-Glo, qHTS, dose response (AID 1347060; cut-off not given, nearly all actives have AC50 up to about 26 µM;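 as to AC50: cells exposed to compound for 48 hours before viability readout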); conditions: CellTiter-Glo ATP luminescence
# [2] = viability loss in pontine glioma line – cell-based, JHH-DIPG-1, MIPE4.0, CellTiter-Glo, qHTS, dose response (AID 1347062; cut-off not given, nearly all actives have AC50 up to about 27 µM;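 as to AC50: cells exposed to compound for two days before readout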); conditions: JHH-DIPG-1 viability, CellTiter-Glo ATP luminescence
# [3] = viability loss in pontine glioma line – cell-based, SU-DIPG-XIII, MIPE5.0, CellTiter-Glo, qHTS, dose response (AID 1347064; cut-off not given, nearly all actives have AC50 up to about 23 µM;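 as to AC50: cells exposed to compound for 48 hours before the viability read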); conditions: CellTiter-Glo ATP luminescence
# [4] = viability loss in pontine glioma line – cell-based, SU-DIPG-XXV, MIPE5.0, CellTiter-Glo, qHTS, dose response (AID 1347065; cut-off not given, nearly all actives have AC50 up to about 26 µM;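 also: cells exposed to compound for 48 hours before ATP readout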); conditions: CellTiter-Glo ATP luminescence
# [5] = JHH-DIPG-1 glioma cell viability, MIPE5.0 library, CellTiter-Glo luminescence, qHTS (AID 1347067; cut-off not given, nearly all actives have AC50 up to about 26 µM;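 also: cells exposed to compound for 48 hours before readout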); conditions: JHH-DIPG-1 glioma viability, CellTiter-Glo ATP luminescence
# [6] = growth inhibition of DIPG cells – cell-based, MIPE5.0 library, qHTS (AID 1347068; cut-off not given, nearly all actives have IC50 up to about 30 µM;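 as to IC50: cells exposed to compound for 48 hours before viability readout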); conditions: SU-DIPG-XXV viability
# [7] = viability loss with induced miR-34 in A549 – imaging, A549 dox-inducible miR-34, nuclei and caspase counts, primary screen (AID 1347080;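 active = compounds whose cell count with miR-34 switched on is under 0.7 times the count with it off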); conditions: A549 miR-34 inducible, Hoechst nuclei count, 48 h
# [8] = compounds altering HSF1 focus formation in cells – imaging, Selleck Cancer Library (AID 1347162; in the data active = plate-normalised HSF1 focus index below about 0.46); conditions: human cells, HSF1 nuclear foci imaging, at 10 µM; SSMD: measured here: HSF1 foci SSMD mean; cell count: measured here: cell number; plate-normalised HSF1 focus index: stronger effect = lower value
# [9] = MELAS cybrid and Rieske KO viability enhancers – cell-based, MELAS cybrids, Rieske KO mouse fibroblasts, CellTiter-Glo, primary screen (AID 1508586;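 active = mean z-score across replicates of 1.96 or higher in either the MELAS or the Rieske mutant cell line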;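 also: z relative to plate mean and SD of compound and empty wells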); conditions: low glucose
# [10] = drug combination growth inhibition, ovarian cancer – cell-based, oncology-focused library, rucaparib conditional, profiling panel (AID 1508598); conditions: patient-derived ovarian cancer cells, CellTiter-Glo viability, 144 h, stronger effect = lower value
# [11] = stronger effect = lower value, cell number ratio, induced over uninduced
# [12] = measured here: relative caspase fold change +Dox/-Dox
# [13] = measured here: total cells with miR-34 induction, stronger effect = lower value
# [14] = measured here: total cells without miR-34 induction
# [15] = MELAS cybrid survival, CellTiter-Glo 48 h, stronger effect = higher value
# [16] = Rieske KO mouse fibroblast survival, CellTiter-Glo 72 h
structure (smiles),measurement,setting,value
CS(=O)(=O)Oc1ccc2c(NC(N)=O)c(C(=O)c3ccc(Cl)cc3Cl)oc2c1,outcome,[1],inactive
same,AC50,[2],2350 nM (active)
same,outcome,[3],inactive
same,outcome,[4],inactive
same,outcome,[5],inactive
same,outcome,[6],inactive
COc1cc(Nc2ncc3c(n2)-c2ccc(Cl)cc2C(c2c(F)cccc2OC)=NC3)ccc1C(=O)O,AC50,[1],148 nM (active)
same,outcome,[2],inactive
same,AC50,[3],8330 nM (active)
same,AC50,[4],93.4 nM (active)
same,AC50,[5],8330 nM (active)
same,IC50,[6],3720 nM (active)
same,fold change,[7]; [11],1.23 (inactive)
same,fold change,[7]; [12],1.04
same,cell count,[7]; [13],1850
same,cell count,[7]; [14],1510
same,SSMD,[8],2.08
same,cell count,[8],6720
same,plate-normalised HSF1 focus index,[8],1.13 (inactive)
same,z-score,[9]; [15],-0.56 (inactive)
same,z-score,[9]; [16],0.925
same,viability,"[10]; at 0.000305 µM, OCI-C5x cells, with rucaparib 10 µM, 100% = cells with rucaparib alone",94.6% (active)
same,viability,"[10]; at 0.000305 µM, OCI-C5x cells, without rucaparib",108% (inactive)
same,viability,"[10]; at 0.000305 µM, OCI-P5x cells, with rucaparib 20 µM, 100% = cells with rucaparib alone",113% (inactive)
same,viability,"[10]; at 0.000305 µM, OCI-P5x cells, without rucaparib",109% (inactive)
same,viability,"[10]; at 0.00122 µM, OCI-C5x cells, with rucaparib 10 µM, 100% = cells with rucaparib alone",112% (inactive)
same,viability,"[10]; at 0.00122 µM, OCI-C5x cells, without rucaparib",101% (inactive)
same,viability,"[10]; at 0.00122 µM, OCI-P5x cells, with rucaparib 20 µM, 100% = cells with rucaparib alone",110% (inactive)
same,viability,"[10]; at 0.00122 µM, OCI-P5x cells, without rucaparib",106% (inactive)
same,viability,"[10]; at 0.00488 µM, OCI-C5x cells, with rucaparib 10 µM, 100% = cells with rucaparib alone",107% (inactive)
same,viability,"[10]; at 0.00488 µM, OCI-C5x cells, without rucaparib",98.7% (active)
same,viability,"[10]; at 0.00488 µM, OCI-P5x cells, with rucaparib 20 µM, 100% = cells with rucaparib alone",110% (inactive)
same,viability,"[10]; at 0.00488 µM, OCI-P5x cells, without rucaparib",106% (inactive)
same,viability,"[10]; at 0.0195 µM, OCI-C5x cells, with rucaparib 10 µM, 100% = cells with rucaparib alone",94.4% (active)
same,viability,"[10]; at 0.0195 µM, OCI-C5x cells, without rucaparib",103% (inactive)
same,viability,"[10]; at 0.0195 µM, OCI-P5x cells, with rucaparib 20 µM, 100% = cells with rucaparib alone",106% (inactive)
same,viability,"[10]; at 0.0195 µM, OCI-P5x cells, without rucaparib",99.3% (active)
same,viability,"[10]; at 0.0781 µM, OCI-C5x cells, with rucaparib 10 µM, 100% = cells with rucaparib alone",75.5% (active)
same,viability,"[10]; at 0.0781 µM, OCI-C5x cells, without rucaparib",70.5% (active)
same,viability,"[10]; at 0.0781 µM, OCI-P5x cells, with rucaparib 20 µM, 100% = cells with rucaparib alone",91.7% (active)
same,viability,"[10]; at 0.0781 µM, OCI-P5x cells, without rucaparib",70.7% (active)
same,viability,"[10]; at 0.313 µM, OCI-C5x cells, with rucaparib 10 µM, 100% = cells with rucaparib alone",74.5% (active)
same,viability,"[10]; at 0.313 µM, OCI-C5x cells, without rucaparib",82.5% (active)
same,viability,"[10]; at 0.313 µM, OCI-P5x cells, with rucaparib 20 µM, 100% = cells with rucaparib alone",87.4% (active)
same,viability,"[10]; at 0.313 µM, OCI-P5x cells, without rucaparib",63.8% (active)
same,viability,"[10]; at 1.25 µM, OCI-C5x cells, with rucaparib 10 µM, 100% = cells with rucaparib alone",76.8% (active)
same,viability,"[10]; at 1.25 µM, OCI-C5x cells, without rucaparib",77% (active)
same,viability,"[10]; at 1.25 µM, OCI-P5x cells, with rucaparib 20 µM, 100% = cells with rucaparib alone",82.8% (active)
same,viability,"[10]; at 1.25 µM, OCI-P5x cells, without rucaparib",56.7% (active)
same,viability,"[10]; at 5 µM, OCI-C5x cells, with rucaparib 10 µM, 100% = cells with rucaparib alone",42.9% (active)
same,viability,"[10]; at 5 µM, OCI-C5x cells, without rucaparib",34.9% (active)
same,viability,"[10]; at 5 µM, OCI-P5x cells, with rucaparib 20 µM, 100% = cells with rucaparib alone",78.6% (active)
same,viability,"[10]; at 5 µM, OCI-P5x cells, without rucaparib",39% (active)
COc1ccc(/C=C\c2cc(OC)c(OC)c(OC)c2)cc1NC(=O)[C@H](N)CO,AC50,[1],83.3 nM (active)
same,AC50,[2],20.9 nM (active)
same,AC50,[3],590 nM (active)
same,AC50,[4],148 nM (active)
same,AC50,[5],235 nM (active)
same,IC50,[6],332 nM (active)
C=CC[N+]1([C@H]2C[C@H]3[C@@H]4CC[C@H]5C[C@H](O)[C@@H](N6CCOCC6)C[C@]5(C)[C@H]4CC[C@]3(C)[C@H]2OC(C)=O)CCCC1,outcome,[1],inactive
same,outcome,[2],inactive
same,outcome,[3],inactive
same,outcome,[5],inactive
same,outcome,[6],inactive
same,fold change,[7]; [11],0.847 (inactive)
same,fold change,[7]; [12],1.54
same,cell count,[7]; [13],9100
same,cell count,[7]; [14],10700
same,z-score,[9]; [15],0.124 (inactive)
same,z-score,[9]; [16],-0.444
